This is part of a sample that, as a whole, favours compounds with a hit. Of some 83,000 tested, about 20% had one in any assay.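 For each line, cells grew in 96-well plates with the test compound present at a single concentration for 48 hours.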 A number with no mark means an inactive call. Activity calls are given as the source filed them. How the source made its calls: active means growth percent below 10; inactive means the rest.
What was measured:
Experiment in all cases: NCI-60 one-dose screen, 48 h (100 = growth as untreated, 0 = no growth, -100 = all killed)
Conditions in all cases: 10 µM unless noted
T-47D breast = test system: T-47D breast
BT-549 breast = test system: BT-549 breast
MDA-MB-435 melanoma = test system: MDA-MB-435 melanoma
SW-620 colon = test system: SW-620 colon
MCF7 breast = test system: MCF7 breast
HCT-116 colon = test system: HCT-116 colon
HCC-2998 colon = test system: HCC-2998 colon
KM12 colon = test system: KM12 colon

Row | SMILES | growth (T-47D breast) | growth (BT-549 breast) | growth (MDA-MB-435 melanoma) | growth (SW-620 colon) | growth (MCF7 breast) | growth (HCT-116 colon) | growth (HCC-2998 colon) | growth (KM12 colon)
1 | CCN1C2CCC1/C(=C\c1ccccc1)C(=O)/C2=C/c1ccccc1 | 56.9% | 48.6% | 30.7% | 42.4% | 25.2% | 15.6% | 80.1% | 20.6%
2 | COc1ccc(/C=C2\CN(C(=O)C(Cl)Cl)C/C(=C\c3ccc(OC)c(OC)c3)C2=O)cc1OC | 0.33% (active) | -41% (active) | -34.3% (active) | -41.4% (active) | 0.517% (active) | -83.6% (active) | -95.5% (active) | -49.7% (active)
3 | c1ccc(-c2ccc3c(c2)C2(CCNCC2)CN3)cc1 | 80.3% | 99.3% | 106% | 93.6% | 80.2% | 87.1% | 103% | 87.7%
4 | O=[N+]([O-])c1ccccc1Sc1ccccc1[N+](=O)[O-] | 81.5% | 100% | 103% | 110% | 108% | 94.9% | 97.5% | 92.6%
5 | O=C(CCCCCCCC(=O)N1CCCCC1)N1CCCCC1 | 117% | 96.4% | 105% | 92.2% | 97.1% | 94.8% | 86.5% | 100%
6 | O=C(/C=C/c1ccccc1)c1ccc(-n2cc(CN3CCN(c4cc5c(cc4F)c(=O)c(C(=O)O)cn5C4CC4)CC3)nn2)cc1 | 92.9% | 76.7% | 79.5% | 83.7% | 58.2% | 6.95% (active) | 88.3% | 73.7%
7 | COCCn1cc(-c2csc(-c3c[nH]c4ccc(F)cc34)n2)c2cccnc21 | 2.36% (active) | 7.07% (active) | 5.02% (active) | 18.8% | 11.8% | 22.2% | 27.6% | 8.29% (active)
8 | COc1ccc(CNc2ccc3nc(NC(=O)CN4CCCCCC4)sc3c2)cc1 | 42.8% | 86.1% | 94.1% | 86.7% | 69.1% | 68.6% | 109% | 89.2%
9 | COc1ccc(-c2cc(C(=O)N3N=C(c4ccc(N)cc4)CC3c3ccc(Cl)cc3)c3ccccc3n2)cc1 (configuration not stated) | 47.4% | 8.43% (active) | -12.9% (active) | 29.2% | 13.9% | 15.6% | 21.5% | 20.7%
10 | CC(C)(C)CC(C)(C)Nc1c(-c2c(O)c3ccccc3oc2=O)nc2sc3ccccc3n12 | 15.9% | 51.9% | 47.9% | 21.3% | 28.9% | 29.6% | 52.6% | 45.1%
11 | O=C(Nc1nc(Cl)nc(Nc2ccc(N3CCOCC3=O)cc2)n1)c1ccc(Cl)s1 | 71.7% | 106% | 96.4% | 76.1% | 59.1% | 84.3% | 82.3% | 90.6%
12 | CN1c2ccccc2S(=O)(=O)n2c(SCC(=O)Nc3nc4ccc(F)cc4s3)nnc21 | 112% | 122% | 117% | 107% | 88.2% | 110% | 128% | 97.7%
13 | Cc1cn(C)cn1 | 104% | 101% | 98.4% | 108% | 94.9% | 105% | 108% | 105%
14 | COC(=O)Cn1c2c(c3c(OC)cccc31)C(=O)c1ccccc1-2 | 89.7% | 103% | 112% | 96.9% | 85.9% | 89.1% | 89.8% | 107%
15 | O=C(C1=Cc2cc3ccccc3n2Cc2cnnn21)c1ccc(F)cc1 | 95% | 94.9% | 97.5% | 108% | 94% | 97.9% | 110% | 90.8%
16 | CC1(C)CC[C@]23CC[C@]4(C)[C@H](CC[C@@H]5[C@@]6(C)CCNCC(C)(C)[C@@H]6CC[C@]54C)[C@H]2[C@H]1OC3 | 77.8% | 94.2% | 86.5% | 49.9% | 91.5% | 55% | 28.6% | 81.4%
17 | CN(C)CCCn1c2c(c3cnccc3c1=O)C(=O)c1ccccc1-2 | -5.32% (active) | 6.92% (active) | 3.83% (active) | -6.01% (active) | -3.97% (active) | -12.6% (active) | 3.98% (active) | 3.16% (active)
18 | CS(=O)/C(C#N)=C\C=C\c1cccc(Cl)c1 (configuration not stated) | 16.5% | 9.95% (active) | 5.01% (active) | 14.9% | 12.9% | -28.1% (active) | -31.1% (active) | 12.5%
19 | CN(C)Cc1cc(C(C)(C)C)cc(Br)c1O | 99.6% | 114% | 101% | 87.7% | 87.9% | 103% | 109% | 109%
20 | CCCC(O)Cn1ncc(C(=O)OCC)c1NC(=O)NCc1cccc(C(F)(F)F)c1 (configuration not stated) | 73.2% | 77.8% | 103% | 106% | 97.6% | 61.4% | 85.3% | 103%
21 | Cc1ccc2cnc(N)c(C#Cc3cc(C(=O)Nc4ccc(CN5CCN(C)CC5)c(C(F)(F)F)c4)cnc3C)c2c1 | 66.8% | 16.5% | -69.3% (active) | -77.3% (active) | -50.8% (active) | -83.9% (active) | 54% | 0.561% (active)
22 | CCOC(=O)CC1CSC(N/N=C/c2ccc(F)c(Br)c2)=N1 (configuration not stated) | 93.7% | 110% | 108% | 102% | 96.1% | 88.5% | 105% | 93.2%
23 | COc1cc2c(c(OC)c1OC)C(=O)CC(c1cccc(C(=O)Nc3ccc(C#N)cc3)c1)O2 (configuration not stated) | 9.48% (active) | 33% | 63% | 97.8% | 48.7% | 56.2% | 98.2% | 79.1%
24 | N#Cc1ccccc1-c1ccc(CN2C(=O)S/C(=C\c3ccc(Br)cc3)C2=O)cc1 | 85.3% | 95.9% | 94.5% | 103% | 95% | 105% | 98.9% | 98.9%
25 | c1cc(OCCCCCOc2cccc(-c3nc4ccccc4[nH]3)c2)cc(-c2nc3ccccc3[nH]2)c1 | 12.2% | 6.65% (active) | 8.32% (active) | 12.7% | -2.42% (active) | 7.44% (active) | 14.2% | 8.91% (active)
26 | COC(=O)/C(CCC=C(C)C)=C1\[C@@H](OC(C)=O)C[C@@]2(C)[C@H]1C/C(=N/O)[C@H]1[C@@]3(C)CC/C(=N\O)[C@@H](C)[C@@H]3CC[C@@]12C | 82.9% | 95.5% | 98.6% | 106% | 55.1% | 101% | 110% | 103%
27 | CS(=O)(=O)Nc1cc(-c2ccc3ncnc(Nc4ccc(OCc5ccccn5)c(Cl)c4)c3c2)cnc1Cl | -25.3% (active) | -3.21% (active) | 7.34% (active) | 5.12% (active) | 4.74% (active) | 9.28% (active) | 3.04% (active) | -5.09% (active)
28 | O=c1cc(-c2ccccc2)nc(SCc2nc3cc(Cl)c(Cl)cc3[nH]2)[nH]1 | 79% | 108% | 105% | 104% | 92.5% | 97.3% | 102% | 96%
29 | CCCCn1c(NC(C)=O)c(S(=O)(=O)c2ccccc2)c2nc3ccccc3nc21 | 79.9% | 103% | 106% | 109% | 98.4% | 127% | 113% | 103%

From PubChem BioAssay (NCI)
